Screens deposited in PubChem BioAssay by Fisher Drug Discovery Resource Center.
mcGAS lum – blocks mouse cGAS activity | recombinant cGAS, Kinase-Glo ATP depletion luminescence | inhibition, % at 12.5 µM | 160,000 compounds, 0.15% hits
NPYLR7 agonist – mosquito NPYLR7 agonism | HEK293T NPYLR7/Galpha15, GCaMP6s calcium fluorescence | activation, % at 10 µM | 270,000 compounds, 0.15% hits; in the data active means activation above about 40%
hcGAS inh – human cGAS inhibition; 290,000 compounds, 0.081% hits; AID 1259398; Q8N884; inhibition, % at 12.5 µM; recombinant h-cGAS, ATP depletion, Kinase-Glo luminescence
Target sequence (Q8N884 whole entry, looked up): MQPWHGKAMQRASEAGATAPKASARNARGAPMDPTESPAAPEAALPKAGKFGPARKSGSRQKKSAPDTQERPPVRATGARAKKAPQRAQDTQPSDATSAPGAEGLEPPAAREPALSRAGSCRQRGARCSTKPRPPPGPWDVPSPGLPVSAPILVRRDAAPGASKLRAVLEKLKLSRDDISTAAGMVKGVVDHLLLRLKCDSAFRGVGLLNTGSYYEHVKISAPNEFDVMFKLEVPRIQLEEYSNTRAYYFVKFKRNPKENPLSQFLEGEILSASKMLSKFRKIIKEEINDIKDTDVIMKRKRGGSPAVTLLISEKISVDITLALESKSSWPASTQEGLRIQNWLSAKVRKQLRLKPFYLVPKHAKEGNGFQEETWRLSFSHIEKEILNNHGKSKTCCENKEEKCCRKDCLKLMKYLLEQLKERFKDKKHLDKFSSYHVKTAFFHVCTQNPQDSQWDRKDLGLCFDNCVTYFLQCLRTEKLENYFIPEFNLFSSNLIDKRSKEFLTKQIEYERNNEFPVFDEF
Large screens that a line does not name were inactive; ! = not active in a repeat. An excerpt weighted towards active compounds, which were near 0.24% of everything screened. Unless noted, no stated cut-off is given here; in the data, active means inhibition above about 40%; inactive means the rest.

O=C(CC(c1cccc([N+](=O)[O-])c1)c1c[nH]c2ccccc12)N1CCN(c2ccccc2F)CC1 (centres undefined)	none
O=C(CCC(=O)c1ccc(F)cc1)NCC(=O)Nc1cc(Cl)ccc1Cl	none (no result: mcGAS lum)
CCC(C)N(Cc1cccc(C)c1)CC(O)COC(C)(C)C (centres undefined)	none
CCOC(=O)CNC(=O)N(C)Cc1nn(-c2ccccc2OC)c2c1CN(CC)CC2	none (no result: NPYLR7 agonist)
Cc1ccc2c(c1)CCCN2CC(=O)N(CCC(N)=O)c1ccccc1	NPYLR7 agonist 100
Cc1cccc2c(=O)n(CC(=O)NCCc3cccc(F)c3)cnc12	none (no result: mcGAS lum)
CCOC(=O)C1CCN(C(=O)C(C)n2ccsc2=NC(=O)c2cccc(C(F)(F)F)c2)CC1 (centres undefined)	none (no result: mcGAS lum)
COc1ccc(Nc2nnc(-c3cc4c(ccc5ccccc54)oc3=O)s2)c(OC)c1	none
COc1cc(Br)c(OC)c(C(=O)O)c1	none (no result: mcGAS lum)
O=C(O)c1csc(CSc2nnc(Cc3ccccc3)n2-c2cccc(C(F)(F)F)c2)n1	NPYLR7 agonist 55
CC(C)NCC(O)c1ccc(O)c(O)c1 (centres undefined)	none
CC(C)(C(=O)N1CCC1(C)C(=O)NS(=O)(=O)c1cccc(OC(F)F)c1)c1ccccc1 (centres undefined)	none
O=C1NC(=S)SC1=Cc1ccc(C(=O)O)cc1	mcGAS lum 64.7
N#CC1C(=N)Oc2cc(O)ccc2C1c1cccs1 (centres undefined)	none
CC(=O)Oc1cccc2c1C(=O)c1c(OC(C)=O)cc(C(=O)O)cc1C2=O	hcGAS inh 57
Nc1c2c(nn1-c1ccccc1)CSC2	none
N#Cc1c(F)cccc1N1CCN(c2ccccc2O)CC1	none (no result: mcGAS lum)
O=C(Oc1cc(=O)oc2c1c(=O)n1c3c(cccc23)CC1)c1ccc(Cl)cc1	none (no result: mcGAS lum)
COc1ccc(/C=C2/SC(=S)N(CC(=O)O)C2=O)cc1OC	none
Cc1nn(C)c(C)c1NC(=O)Cn1nnnc1C1CCCC1	none (no result: mcGAS lum)
O=c1oc(-c2ccccc2O)nc2ccccc12	hcGAS inh 55 (no result: mcGAS lum)
Cc1nn(C)c(Cl)c1/C=C1/CCCc2c1nc1ccccc1c2C(=O)O	NPYLR7 agonist 56.8
O=C(CSc1nnnn1C1CC1)N1N=C(c2cccs2)CC1c1cccs1 (centres undefined)	none (no result: mcGAS lum)
N=C1/C(=C/c2cccs2)C(=O)N=C2SC(c3ccccc3)=NN12	hcGAS inh 56 (no result: mcGAS lum)
COC(=O)/C(C#N)=C/c1c(Oc2ccc(C)cc2)nc2ccccn2c1=O	none
O=C(Nc1ccccc1F)c1ccc2c(c1)S(=O)(=O)Nc1ncnn1-2	none
COc1cccc(CO[C@]2(C(=O)NCCN3CCOCC3)CC(OC)[C@H](O)[C@H](O)C2)c1 (some centres undefined)	none
CC(=O)C12CC3CC(CC(O)(C3)C1)C2	none (no result: mcGAS lum)
N#Cc1c(N)oc2c3c(c(O)cc12)C(=O)c1ccccc1C3=O	hcGAS inh 48.3 (no result: mcGAS lum)
COc1ccc(S(=O)(=O)Oc2ccccc2CN(C(=O)Nc2ccccc2OC)C2CC2)cc1	none
CCCCCN=C(N)NN=Cc1c[nH]c2ccc(OC)cc12	NPYLR7 agonist 46.5 (no result: mcGAS lum)
CCCS(=O)(=O)N1CCN=C1SCc1cc(C)ccc1C	none
CCc1cn[nH]c1C1CCCN(C(=O)c2csc(Cc3ccccc3)n2)C1 (centres undefined)	hcGAS inh 55
O=C1/C(=C/c2ccc(-c3cccc(Cl)c3)o2)NC(=S)N1c1ccccc1	none
COc1cccc(-c2cc(C(=O)N(CCC(=O)NCCC3CCCN3C)CC(C)C)no2)c1 (centres undefined)	hcGAS inh active (no result: mcGAS lum)
CC(=O)Nc1sc2c(c1-c1nc3ccccc3s1)CCN(C(C)=O)C2	none (no result: mcGAS lum)
O=C(NCC(F)(F)F)c1ccc2c(=O)[nH]c(=S)[nH]c2c1	none (no result: mcGAS lum)
CCSCCNC(=O)c1ccc(-c2cc(-c3cccc4c3OCCO4)[nH]n2)cc1	none
CCc1ccc(C(=O)N2CCC3(CC2)OCC(C(=O)NCc2ccncc2)N3C(=O)c2ccccc2)cc1 (centres undefined)	none
COc1ccc(OC)c(S(=O)(=O)Nc2ccc(CCNC(=O)NC(C)C)cc2)c1	none
COc1ccc(C)cc1S(=O)(=O)Nc1ccccc1F	none (no result: mcGAS lum)
CCN(CC)CCCC(C)NC(=O)c1cc(-c2ccccc2Cl)nn1-c1ccc(OC)cc1 (centres undefined)	none
CC(C(=O)O)n1c(O)c(C=C2C=Nc3ccccc32)sc1=S (centres undefined)	NPYLR7 agonist 75.3
Cn1nc(Br)c2c(NC(CO)C(C)(C)C)ncnc21 (centres undefined)	none (no result: mcGAS lum)
Cc1cccc(NC(=O)c2n[nH]c([N+](=O)[O-])c2Br)c1C	none
Oc1cc(O)c2c(c1)O[C@H](c1ccc(O)c(O)c1)[C@H](O)C2	none (no result: mcGAS lum)
Cc1cc(C)c2cc3c(cc2n1)CCN3CC(O)CO (centres undefined)	NPYLR7 agonist 187.5 (no result: mcGAS lum)
COc1ccccc1-c1cc(C(=O)NCCN2CCCC2)n2nc(-c3ccc(Cl)cc3)cc2n1	mcGAS lum 43.8!
